Measurements reported in the supplement of paper PMC10849652.
Of roughly 7,900 targets only a part is listed; those with a hit were picked by preference. About 0.6% of all pairs of compound and target were hits.

Tests used:
Assay in all cases: log2 fold change, soluble protein after heating vs DMSO (PISA); higher = thermal stabilisation; K562 cells, 10 uM, 30 min; active = over 0.2 and 3.5 SD of the protein, either way, in both replicates (recomputed)
saracatinib = compound: CN1CCN(CCOc2cc(OC3CCOCC3)c3c(Nc4c(Cl)ccc5c4OCO5)ncnc3c2)CC1 [saracatinib]
Method in brief: (§1)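 For each measurement, 10 μM compound was applied for 30 min to K562 cells at 2×10^6 cells/mL. Aliquots were heated for 3 min across 48°C-58°C, pooled, and extracted in PBS with 0.5% NP-40 at 4°C; the supernatant after 21,000xg for 90 min was soluble protein. This was quantified by TMTpro 16plex LC-MS/MS with channel sums equalised, and thermal stability was reported relative to control samples from duplicates, on a log2 fold-change scale.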

sotrastaurin = compound: CN1CCN(c2nc(C3=C(c4c[nH]c5ccccc45)C(=O)NC3=O)c3ccccc3n2)CC1 [sotrastaurin]
Method in brief: as §1

alvocidib = compound: CN1CC[C@H](c2c(O)cc(O)c3c(=O)cc(-c4ccccc4Cl)oc23)[C@H](O)C1 [alvocidib]
Method in brief: as §1

Tubastatin A = compound: CN1CCc2c(c3ccccc3n2Cc2ccc(C(=O)NO)cc2)C1 [Tubastatin A]
Method in brief: as §1

[1] = compound: CNC(=O)C1=CC=CC=C1NC2=NC(=NC=C2Cl)NC3=C(C=C(C=C3)N4CCOCC4)OC
Method in brief: as §1

defactinib = compound: CNC(=O)c1ccc(Nc2ncc(C(F)(F)F)c(NCc3nccnc3N(C)S(C)(=O)=O)n2)cc1 [defactinib]
Method in brief: as §1

rucaparib = compound: CNCc1ccc(-c2[nH]c3cc(F)cc4c3c2CCNC4=O)cc1 [rucaparib]
Method in brief: as §1

[2] = compound: CNc1nc(-c2ccc3c(N)n[nH]c3c2)cc(N2C[C@@H](C(=O)NC3CCCCC3)CC[C@H]2C)n1
Method in brief: as §1

encorafenib = compound: COC(=O)N[C@@H](C)CNc1nccc(-c2cn(C(C)C)nc2-c2cc(Cl)cc(NS(C)(=O)=O)c2F)n1 [encorafenib]
Method in brief: as §1

[3] = compound: COC(=O)[C@H](CCSC)NC(=O)C1=C(C=C(C=C1)NC[C@H](CS)N)C2=CC=CC=C2
Method in brief: as §1

Measured: log2 fold change

VRK1 (UniProt Q99986)
UniProt Q99986, sequence (Q99986 whole entry, looked up): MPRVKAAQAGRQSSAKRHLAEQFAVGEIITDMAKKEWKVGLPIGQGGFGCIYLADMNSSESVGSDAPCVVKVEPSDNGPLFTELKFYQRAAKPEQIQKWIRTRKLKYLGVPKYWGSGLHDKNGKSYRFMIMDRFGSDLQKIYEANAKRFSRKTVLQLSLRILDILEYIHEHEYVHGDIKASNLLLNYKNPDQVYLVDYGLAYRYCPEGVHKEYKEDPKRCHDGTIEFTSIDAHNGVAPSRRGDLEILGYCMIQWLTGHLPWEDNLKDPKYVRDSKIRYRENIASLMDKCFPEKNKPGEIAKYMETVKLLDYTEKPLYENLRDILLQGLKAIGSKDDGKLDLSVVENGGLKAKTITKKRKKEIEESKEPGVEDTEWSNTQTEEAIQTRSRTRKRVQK
inactive: saracatinib -0.057 | sotrastaurin 0.152 | alvocidib 0.285 | Tubastatin A 0.07 | [1] 0.05 | defactinib -0.041 | rucaparib 0.048 | [2] 0.108 | encorafenib 0.043 | [3] -0.04

VPS8 (UniProt Q8N3P4)
inactive: saracatinib -0.009 | sotrastaurin -0.096 | alvocidib -0.038 | Tubastatin A 0.09 | [1] 0.002 | defactinib -0.171 | rucaparib 0.023 | [2] -0.015 | encorafenib 0.093 | [3] -0.078

WDR47 (UniProt O94967)
UniProt O94967, sequence (O94967 whole entry, looked up): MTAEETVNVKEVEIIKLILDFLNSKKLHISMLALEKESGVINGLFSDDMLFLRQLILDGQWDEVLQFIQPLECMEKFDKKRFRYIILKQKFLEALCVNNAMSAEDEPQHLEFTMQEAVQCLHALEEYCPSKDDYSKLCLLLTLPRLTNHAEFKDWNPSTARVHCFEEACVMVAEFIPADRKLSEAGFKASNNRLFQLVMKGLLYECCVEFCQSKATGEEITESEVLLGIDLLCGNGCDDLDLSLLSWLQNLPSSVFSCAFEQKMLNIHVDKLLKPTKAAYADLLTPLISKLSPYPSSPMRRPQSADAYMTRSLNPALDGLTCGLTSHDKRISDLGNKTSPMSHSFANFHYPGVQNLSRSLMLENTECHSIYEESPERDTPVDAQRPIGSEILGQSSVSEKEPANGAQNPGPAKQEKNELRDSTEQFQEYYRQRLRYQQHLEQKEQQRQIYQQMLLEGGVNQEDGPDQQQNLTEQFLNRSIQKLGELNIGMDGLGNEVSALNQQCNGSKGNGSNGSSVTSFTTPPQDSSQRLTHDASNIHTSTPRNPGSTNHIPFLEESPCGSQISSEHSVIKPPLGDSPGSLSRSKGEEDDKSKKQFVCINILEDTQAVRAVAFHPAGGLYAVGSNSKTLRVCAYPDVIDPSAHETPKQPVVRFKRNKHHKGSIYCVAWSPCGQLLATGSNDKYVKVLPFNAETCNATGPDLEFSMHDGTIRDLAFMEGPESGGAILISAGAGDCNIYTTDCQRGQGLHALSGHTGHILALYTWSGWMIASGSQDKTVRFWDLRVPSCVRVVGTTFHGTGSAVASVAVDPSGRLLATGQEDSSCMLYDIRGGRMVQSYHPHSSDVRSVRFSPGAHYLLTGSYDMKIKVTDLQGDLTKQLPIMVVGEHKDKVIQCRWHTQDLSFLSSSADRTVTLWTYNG
inactive: saracatinib -0.019 | sotrastaurin -0.008 | alvocidib -0.002 | Tubastatin A 0.039 | [1] 0.035 | defactinib 0.052 | rucaparib -0.071 | [2] -0.041 | encorafenib 0.045 | [3] -0.087

VPS18 (UniProt Q9P253)
inactive: saracatinib -0.034 | sotrastaurin -0.156 | alvocidib -0.118 | Tubastatin A -0.052 | [1] -0.003 | defactinib -0.068 | rucaparib 0.099 | [2] 0.029 | encorafenib 0.031 | [3] -0.076

XPO1 (UniProt O14980)
inactive: saracatinib 0.003 | sotrastaurin -0.088 | alvocidib -0.096 | Tubastatin A 0.001 | [1] -0.028 | defactinib -0.093 | rucaparib -0.012 | [2] 0.02 | encorafenib 0.094 | [3] -0.041

TOE1 (UniProt Q96GM8)
inactive: saracatinib 0.025 | sotrastaurin -0.016 | alvocidib 0.221 | Tubastatin A 0.031 | [1] 0.122 | defactinib 0.193 | rucaparib -0.066 | [2] 0.05 | encorafenib 0.017 | [3] 0.05

XPOT (UniProt O43592)
UniProt O43592, sequence (O43592 whole entry, looked up): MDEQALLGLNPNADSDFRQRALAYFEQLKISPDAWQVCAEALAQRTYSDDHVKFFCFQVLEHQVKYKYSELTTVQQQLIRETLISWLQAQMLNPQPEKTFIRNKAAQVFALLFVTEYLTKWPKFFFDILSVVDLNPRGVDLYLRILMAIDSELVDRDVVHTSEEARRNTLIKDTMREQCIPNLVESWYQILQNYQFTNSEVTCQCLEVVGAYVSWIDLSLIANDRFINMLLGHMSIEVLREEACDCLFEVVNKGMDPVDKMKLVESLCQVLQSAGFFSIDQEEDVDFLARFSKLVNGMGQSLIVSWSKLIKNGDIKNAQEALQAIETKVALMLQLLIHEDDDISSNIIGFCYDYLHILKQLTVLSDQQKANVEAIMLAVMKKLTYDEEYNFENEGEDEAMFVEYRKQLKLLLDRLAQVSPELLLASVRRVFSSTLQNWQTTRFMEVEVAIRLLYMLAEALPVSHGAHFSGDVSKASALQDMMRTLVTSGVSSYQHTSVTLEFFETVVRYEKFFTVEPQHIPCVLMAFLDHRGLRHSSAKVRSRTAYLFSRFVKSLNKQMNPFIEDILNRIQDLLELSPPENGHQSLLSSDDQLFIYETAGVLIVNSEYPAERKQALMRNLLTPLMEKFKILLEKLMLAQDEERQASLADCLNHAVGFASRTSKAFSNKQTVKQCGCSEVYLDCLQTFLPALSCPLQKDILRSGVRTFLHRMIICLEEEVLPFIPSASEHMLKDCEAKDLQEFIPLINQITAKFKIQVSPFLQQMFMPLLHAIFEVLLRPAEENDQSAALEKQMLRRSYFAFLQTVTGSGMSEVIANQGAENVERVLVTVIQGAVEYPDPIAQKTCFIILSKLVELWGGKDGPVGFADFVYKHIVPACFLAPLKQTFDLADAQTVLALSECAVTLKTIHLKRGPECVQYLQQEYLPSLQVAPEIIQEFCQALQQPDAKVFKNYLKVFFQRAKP
inactive: saracatinib 0.017 | sotrastaurin -0.102 | alvocidib -0.023 | Tubastatin A 0.026 | [1] 0.076 | defactinib -0.022 | rucaparib 0.005 | [2] -0.116 | encorafenib 0.076 | [3] -0.044

UQCR10 (UniProt Q9UDW1)
UniProt Q9UDW1, sequence (Q9UDW1 whole entry, looked up): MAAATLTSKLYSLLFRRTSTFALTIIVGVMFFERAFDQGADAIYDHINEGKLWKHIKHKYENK
inactive: saracatinib 0.001 | sotrastaurin 0.121 | alvocidib -0.024 | Tubastatin A -0.103 | [1] 0.018 | defactinib 0.039 | rucaparib -0.063 | [2] 0.018 | encorafenib 0.001 | [3] -0.031

UFL1 (UniProt O94874)
inactive: saracatinib -0.033 | sotrastaurin -0.035 | alvocidib 0.027 | Tubastatin A 0.076 | [1] 0.018 | defactinib -0.045 | rucaparib 0.1 | [2] 0 | encorafenib 0.121 | [3] -0.119

TMEM128 (UniProt Q5BJH2)
inactive: saracatinib 0.083 | sotrastaurin 0.01 | alvocidib -0.082 | Tubastatin A -0.011 | [1] -0.023 | defactinib -0.045 | rucaparib 0.019 | [2] -0.062 | encorafenib -0.006 | [3] -0.006

VTI1A (UniProt Q96AJ9)
inactive: saracatinib 0.101 | sotrastaurin 0.027 | alvocidib -0.002 | Tubastatin A -0.028 | [1] 0.095 | defactinib -0.03 | rucaparib -0.058 | [2] -0.042 | encorafenib -0.001 | [3] 0.07

VPS72 isoform 2 (UniProt Q15906)
inactive: saracatinib -0.094 | sotrastaurin 0.004 | alvocidib 0.042 | Tubastatin A -0.011 | [1] -0.021 | defactinib -0.016 | rucaparib 0.28 | [2] -0.082 | encorafenib -0.053 | [3] -0.019

VPS13B (UniProt Q7Z7G8)
inactive: saracatinib 0.033 | sotrastaurin 0.016 | alvocidib -0.003 | Tubastatin A 0.032 | [1] -0.002 | defactinib 0.009 | rucaparib -0.039 | [2] -0.016 | encorafenib 0.031 | [3] -0.01

TMEM189-UBE2V1 (UniProt I3L0A0)
inactive: saracatinib 0.041 | sotrastaurin 0.157 | alvocidib 0.016 | Tubastatin A -0.007 | [1] -0.004 | defactinib -0.014 | rucaparib -0.059 | [2] -0.038 | encorafenib 0 | [3] 0.018

VAMP7 (UniProt P51809)
inactive: saracatinib 0.029 | sotrastaurin 0.012 | alvocidib -0.019 | Tubastatin A -0.001 | [1] 0.03 | defactinib -0.028 | rucaparib -0.027 | [2] -0.022 | encorafenib 0.029 | [3] -0.011

TRIP10 isoform 2 (UniProt Q15642)
UniProt Q15642, sequence (Q15642 whole entry, looked up): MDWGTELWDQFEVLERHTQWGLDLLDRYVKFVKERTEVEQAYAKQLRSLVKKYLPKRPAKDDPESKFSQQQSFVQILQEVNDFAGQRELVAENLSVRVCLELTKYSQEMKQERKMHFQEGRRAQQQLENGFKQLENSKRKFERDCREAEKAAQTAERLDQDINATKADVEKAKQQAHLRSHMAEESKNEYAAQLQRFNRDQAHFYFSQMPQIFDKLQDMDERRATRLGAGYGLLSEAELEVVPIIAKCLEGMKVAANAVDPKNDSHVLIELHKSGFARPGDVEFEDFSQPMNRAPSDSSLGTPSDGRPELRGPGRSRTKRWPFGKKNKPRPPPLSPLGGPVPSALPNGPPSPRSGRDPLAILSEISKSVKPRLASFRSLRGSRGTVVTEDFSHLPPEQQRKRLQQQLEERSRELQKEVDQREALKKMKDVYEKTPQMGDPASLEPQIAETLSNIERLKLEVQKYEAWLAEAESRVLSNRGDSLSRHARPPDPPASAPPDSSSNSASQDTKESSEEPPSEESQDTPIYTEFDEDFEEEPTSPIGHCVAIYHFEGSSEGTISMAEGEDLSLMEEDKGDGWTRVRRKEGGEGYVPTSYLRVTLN
inactive: saracatinib 0.021 | sotrastaurin 0.151 | alvocidib 0 | Tubastatin A 0.051 | [1] -0.258 | defactinib -0.196 | rucaparib 0.071 | [2] -0.081 | encorafenib -0.147 | [3] -0.246

TMEM214 (UniProt Q6NUQ4)
inactive: saracatinib -0.04 | sotrastaurin 0.068 | alvocidib 0.009 | Tubastatin A 0.062 | [1] -0.002 | defactinib -0.04 | rucaparib 0.121 | [2] 0.03 | encorafenib 0.041 | [3] -0.039

VRK2 (UniProt Q86Y07)
inactive: saracatinib -0.036 | sotrastaurin 0.075 | Tubastatin A 0.014 | [1] -0.102 | defactinib 0.106 | rucaparib -0.039 | [2] -0.017 | encorafenib -0.001 | [3] -0.092
active: alvocidib 0.4

USO1 isoform 2 (UniProt O60763)
inactive: saracatinib 0.076 | sotrastaurin -0.028 | alvocidib -0.012 | Tubastatin A -0.026 | [1] 0.029 | defactinib -0.034 | rucaparib -0.019 | [2] 0.03 | encorafenib 0.022 | [3] -0.003

UBC (UniProt P0CG48)
inactive: saracatinib -0.106 | sotrastaurin 0.042 | alvocidib -0.049 | Tubastatin A 0.252 | [1] 0.002 | defactinib 0.031 | rucaparib 0.053 | [2] 0.017 | encorafenib -0.124 | [3] 0.005

TMEM120A (UniProt Q9BXJ8)
UniProt Q9BXJ8, sequence (Q9BXJ8 whole entry, looked up): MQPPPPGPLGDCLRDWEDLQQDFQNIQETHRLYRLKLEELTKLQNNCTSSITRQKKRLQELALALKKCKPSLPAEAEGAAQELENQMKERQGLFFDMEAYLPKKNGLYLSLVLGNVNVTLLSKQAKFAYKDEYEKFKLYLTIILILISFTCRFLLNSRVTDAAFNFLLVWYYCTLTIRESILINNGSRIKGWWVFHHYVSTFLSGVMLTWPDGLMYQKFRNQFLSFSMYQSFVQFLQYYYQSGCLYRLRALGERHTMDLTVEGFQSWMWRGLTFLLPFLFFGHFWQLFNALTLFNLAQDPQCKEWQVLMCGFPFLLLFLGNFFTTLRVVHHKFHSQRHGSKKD
active: rucaparib -0.559
inactive: saracatinib 0.036 | sotrastaurin -0.098 | alvocidib -0.084 | Tubastatin A 0.069 | [1] -0.013 | defactinib -0.104 | [2] -0.036 | encorafenib 0.184 | [3] -0.047

UBR2 (UniProt Q8IWV8)
UniProt Q8IWV8, sequence (Q8IWV8 whole entry, looked up): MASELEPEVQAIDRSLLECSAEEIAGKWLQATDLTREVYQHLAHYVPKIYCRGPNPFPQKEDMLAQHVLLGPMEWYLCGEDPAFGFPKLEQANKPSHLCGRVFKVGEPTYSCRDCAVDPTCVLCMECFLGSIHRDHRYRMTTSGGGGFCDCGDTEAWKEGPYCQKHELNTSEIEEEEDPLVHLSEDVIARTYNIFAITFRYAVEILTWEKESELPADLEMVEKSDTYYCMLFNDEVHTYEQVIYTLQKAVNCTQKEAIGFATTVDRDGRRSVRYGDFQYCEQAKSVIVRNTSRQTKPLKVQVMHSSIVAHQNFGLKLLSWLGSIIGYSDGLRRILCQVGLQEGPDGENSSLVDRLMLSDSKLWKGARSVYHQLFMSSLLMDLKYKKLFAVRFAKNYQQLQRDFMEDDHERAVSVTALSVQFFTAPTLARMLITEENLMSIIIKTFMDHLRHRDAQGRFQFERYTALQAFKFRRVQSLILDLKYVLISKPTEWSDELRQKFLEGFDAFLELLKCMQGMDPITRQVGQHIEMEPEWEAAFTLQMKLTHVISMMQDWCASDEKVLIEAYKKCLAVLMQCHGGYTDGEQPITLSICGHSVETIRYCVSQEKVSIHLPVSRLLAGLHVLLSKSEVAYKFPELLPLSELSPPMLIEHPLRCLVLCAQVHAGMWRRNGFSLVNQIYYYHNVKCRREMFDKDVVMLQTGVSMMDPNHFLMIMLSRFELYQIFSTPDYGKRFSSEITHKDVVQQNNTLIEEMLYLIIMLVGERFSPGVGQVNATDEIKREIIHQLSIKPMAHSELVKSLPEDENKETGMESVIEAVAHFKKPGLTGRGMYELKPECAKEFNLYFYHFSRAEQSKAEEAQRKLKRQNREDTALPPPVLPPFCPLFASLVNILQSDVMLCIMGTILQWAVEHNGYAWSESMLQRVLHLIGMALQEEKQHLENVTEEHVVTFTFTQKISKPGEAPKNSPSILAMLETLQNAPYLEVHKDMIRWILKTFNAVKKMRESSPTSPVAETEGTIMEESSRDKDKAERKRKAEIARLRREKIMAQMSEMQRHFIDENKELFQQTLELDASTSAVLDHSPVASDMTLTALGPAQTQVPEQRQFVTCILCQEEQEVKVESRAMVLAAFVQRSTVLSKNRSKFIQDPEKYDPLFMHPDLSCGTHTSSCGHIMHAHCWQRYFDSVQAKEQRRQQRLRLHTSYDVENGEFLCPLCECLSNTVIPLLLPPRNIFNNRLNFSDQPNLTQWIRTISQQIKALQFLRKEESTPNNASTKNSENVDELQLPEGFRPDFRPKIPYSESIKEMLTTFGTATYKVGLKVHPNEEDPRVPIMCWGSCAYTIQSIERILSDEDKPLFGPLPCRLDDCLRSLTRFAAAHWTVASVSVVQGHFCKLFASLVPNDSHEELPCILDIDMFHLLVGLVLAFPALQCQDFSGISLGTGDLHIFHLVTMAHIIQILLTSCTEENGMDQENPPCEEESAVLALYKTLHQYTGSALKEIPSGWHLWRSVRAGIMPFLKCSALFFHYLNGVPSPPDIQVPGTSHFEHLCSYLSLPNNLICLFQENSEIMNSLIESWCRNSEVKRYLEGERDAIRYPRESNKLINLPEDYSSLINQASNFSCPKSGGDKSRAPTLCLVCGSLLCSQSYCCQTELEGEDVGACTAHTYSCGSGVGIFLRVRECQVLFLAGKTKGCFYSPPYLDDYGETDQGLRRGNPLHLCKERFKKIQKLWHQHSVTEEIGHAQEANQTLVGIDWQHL
inactive: saracatinib -0.065 | sotrastaurin -0.024 | alvocidib 0.132 | Tubastatin A 0.098 | [1] -0.014 | defactinib -0.052 | rucaparib -0.012 | [2] 0.145 | encorafenib 0.143 | [3] 0.085

UBE2E3 (UniProt Q969T4)
inactive: saracatinib -0.03 | sotrastaurin -0.044 | alvocidib -0.085 | Tubastatin A -0.074 | [1] 0.067 | defactinib -0.162 | rucaparib -0.014 | [2] -0.022 | encorafenib 0.017 | [3] -0.067

TTI2 (UniProt Q6NXR4)
inactive: saracatinib -0.028 | sotrastaurin -0.187 | alvocidib 0.027 | Tubastatin A -0.02 | [1] 0.051 | defactinib -0.073 | rucaparib 0.119 | [2] -0.036 | encorafenib 0.037 | [3] -0.038

TMEM70 (UniProt Q9BUB7)
inactive: saracatinib 0.106 | sotrastaurin 0.028 | alvocidib 0.015 | Tubastatin A 0.011 | [1] 0.142 | defactinib -0.004 | rucaparib -0.057 | [2] -0.001 | encorafenib 0.009 | [3] 0

UTP3 (UniProt Q9NQZ2)
inactive: saracatinib 0.232 | sotrastaurin -0.1 | alvocidib 0.173 | Tubastatin A 0.067 | [1] 0.094 | defactinib 0.104 | rucaparib 0.238 | [2] -0.106 | encorafenib 0.23 | [3] 0.051

XPO6 (UniProt Q96QU8)
inactive: saracatinib -0.012 | sotrastaurin -0.119 | alvocidib -0.115 | Tubastatin A -0.009 | [1] 0.036 | defactinib -0.104 | rucaparib 0.076 | [2] 0.037 | encorafenib 0.015 | [3] -0.03
